Shown are actives, neighbours in structure and some others; about 4.6% of the full set was active somewhere.
ABHD5 PLIN5 PPI – blocks binding of human ABHD5 to perilipin-5; inhibition, % at 4 µM; 360,000 tested, 0.78% active; Split G. princeps luciferase complementation, luminescence, 4 h; AID 602281;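 active = inhibition above the mean inhibition across every tested compound plus 3 SD, cut at about 22% in these data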;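 also: 0% = DMSO only wells and the 100% control is not disclosed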
Target sequence (Q00G26 whole entry, looked up): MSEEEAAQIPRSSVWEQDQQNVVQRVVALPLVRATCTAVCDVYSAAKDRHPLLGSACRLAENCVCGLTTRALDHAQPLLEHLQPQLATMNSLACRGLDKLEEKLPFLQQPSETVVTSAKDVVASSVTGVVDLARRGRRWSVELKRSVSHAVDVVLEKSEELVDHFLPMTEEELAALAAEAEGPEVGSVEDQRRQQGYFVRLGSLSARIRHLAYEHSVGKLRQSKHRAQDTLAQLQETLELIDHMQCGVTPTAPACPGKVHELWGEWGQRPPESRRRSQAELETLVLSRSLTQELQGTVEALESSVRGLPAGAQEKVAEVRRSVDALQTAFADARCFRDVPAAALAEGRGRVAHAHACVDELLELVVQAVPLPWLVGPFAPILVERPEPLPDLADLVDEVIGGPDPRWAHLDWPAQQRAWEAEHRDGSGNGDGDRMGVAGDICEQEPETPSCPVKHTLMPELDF
Target sequence (Q8WTS1 whole entry, looked up): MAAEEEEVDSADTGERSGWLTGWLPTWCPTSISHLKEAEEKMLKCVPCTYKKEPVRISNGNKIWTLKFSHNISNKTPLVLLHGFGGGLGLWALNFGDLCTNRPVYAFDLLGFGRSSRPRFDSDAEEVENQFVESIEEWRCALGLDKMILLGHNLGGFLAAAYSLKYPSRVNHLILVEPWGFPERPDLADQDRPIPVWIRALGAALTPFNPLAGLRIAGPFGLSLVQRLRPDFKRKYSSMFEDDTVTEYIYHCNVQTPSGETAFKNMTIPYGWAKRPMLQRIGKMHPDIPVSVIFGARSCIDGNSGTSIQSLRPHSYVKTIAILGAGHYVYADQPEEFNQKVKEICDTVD
CF NFkB block – blocks PAF-induced NF-kB reporter in cystic fibrosis cells; KKLEB NF-kB-GFP reporter, GFP fluorescence overnight; inhibition, % at 5 µM; 360,000 tested, 0.86% active; AID 588850;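 active = at least 50% inhibition at 5 µM, scaled per plate between neutral and stimulator controls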;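 also: PAF is a Pseudomonas aeruginosa culture filtrate used as stimulus; plate controls were PAF-stimulated DMSO wells for no effect and unstimulated DMSO wells for full effect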
KKLEB cytotox – counter-screen for CF NF-kB inhibitors: cytotoxicity; activity change (cytotoxicity), % at 5 µM; AID 602141; KKLEB CF airway cells viability, ATPlite luminescence, overnight; active compounds read low; cells stimulated with P. aeruginosa culture filtrate; 360,000 tested, 0.36% active;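 active = corrected activity change at or below -50% at 5 µM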
Mdm2 MdmX PPI – inhibitors of human Mdm2/MdmX interaction. inhibition, % at 8 µM. SaOS-2 split-luciferase Mdm2/MdmX complementation, luminescence. 330,000 tested, 3% active;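 active = inhibition of at least 50% at 8 µM in the primary screen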
Peg3 prom inh-1 – reduces Peg3 promoter-driven luciferase expression in HeLa. HeLa PEG-Prom luciferase reporter, luminescence, overnight. inhibition, % at 20 µM. 360,000 tested, 1.7% active. AID 588405;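 active = inhibition of at least 50% at 20 µM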
HIF-2a block – blocks HIF-2a reporter activity; 786-0 RCC cells HIF-2a reporter, luciferase luminescence, overnight; AID 624352; 360,000 tested, 0.72% active; inhibition, % at 18.8 µM;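 active = inhibition of the luminescence signal of 40% or more relative to plate controls, in a single-dose primary screen at 18.75 µM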
Mdm2 MdmX conf – confirmation of human Mdm2/MdmX interaction inhibitors. shares compounds with Mdm2 MdmX PPI. Mdm2-MdmX binding, luminescent assay. inhibition, % at 8 µM. 10,000 tested, 55% active
Full FLuc ctr – inhibits full-length luciferase, flagging false Mdm2/MdmX hits; shares compounds with Mdm2 MdmX PPI; 6,200 tested, 77% active; AID 504607; inhibition, % at 8 µM; SaOS-2 full-length luciferase counterscreen, luminescence;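 active = mean inhibition at 8 µM reaching about 37%, which flags the compound as non-specific, limit read from the data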;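 also: p53-null SaOS-2 cells with luciferase driven by a doxycycline-inducible promoter; compound on cells about two nights before reading with doxycycline added after day one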
Peg3 prom inh-2 – Peg3 promoter inhibition confirmation | HeLa PEG-Prom luciferase reporter, luminescence, overnight | shares compounds with Peg3 prom inh-1 | inhibition, % at 20 µM | 1,300 tested, 84% active;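 active = at 20 µM dose, 40% or more inhibition averaged across four replicates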
CF NFkB conf – confirmation of cystic fibrosis induced NF-kB inhibitors. AID 602472. shares compounds with CF NFkB block. 1,300 tested, 64% active. KKLEB CF airway cells, PAF-induced NF-kB-GFP fluorescence, overnight. inhibition, % at 5 µM;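 also: stimulus PAF is a Pseudomonas aeruginosa filtrate and not platelet activating factor; plate controls were DMSO wells with stimulus for no effect and unstimulated DMSO wells for full effect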
ABHD5 PLIN5 conf – ABHD5-PLIN5 interaction inhibition, confirmed; AID 651612; 2,200 tested, 67% active; biochemical ABHD5-PLIN5 interaction, luminescence; shares compounds with ABHD5 PLIN5 PPI; inhibition, % at 4 µM; in the data active = inhibition above about 23%;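 also: 0% = DMSO vehicle wells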
HNF4 counter – counter-screen for ABHD5-PLIN5 inhibitors: HNF4 split-luciferase; shares compounds with ABHD5 PLIN5 PPI; HNF4 dimerization, luminescence, biochemical; inhibition, % at 4 µM; 2,200 tested, 77% active;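 active = mean inhibition across replicate wells exceeding the computed hit threshold, cut at about 13% in these data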;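 also: light from luciferase halves that rejoin when HNF4 fusion proteins dimerize; 0% = DMSO only wells and the 100% control is not given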
An asterisk follows results filed as active; / = no result shown. Rule as the data show it, unless noted: active = inhibition above about 40%; inactive = the rest.

SMILES	ABHD5 PLIN5 PPI	CF NFkB block	KKLEB cytotox	Mdm2 MdmX PPI	Peg3 prom inh-1	HIF-2a block	Mdm2 MdmX conf	Full FLuc ctr	others
CC1(C)CC(=O)CC(C)(C)N1O	-2	2	-2	/	-36	7	/	/
O=c1c(C=NCc2cccs2)c(O)n(C2CCCCC2)c(=O)n1C1CCCCC1	-3	5	-9	27	22	22	/	/
C[C@]12CCC3C(CC[C@H]4C[C@H](O)CC[C@]34C)C1C[C@@H](O)[C@H]2O (some centres not stated)	-4	-13	4	/	6	5	/	/
COc1ccc(C[C@H]2NC[C@H](O)[C@H]2OC(C)=O)cc1	-1	88*	-45	98*	94*	91*	98*	5	CF NFkB conf=116*
Cc1ccc(-c2cc(-c3ccc(C)cc3)[n+](-c3ccccc3)c(-c3ccc(C)cc3)c2)cc1	28*	32	-40	93*	80*	57*	94*	12	Peg3 prom inh-2=94*;ABHD5 PLIN5 conf=9;HNF4 counter=11
CCC(c1nnnn1C1CCCC1)N1CCC2(CC1)C(=O)NCN2c1ccccc1 (configuration not stated)	-6	17	-4	/	11	3	/	/
Oc1ccc2c3c1OC1c4oc5ccccc5c4C[C@@]4(O)[C@@H](C2)N(CC2CC2)CC[C@]314 (some centres not stated)	8	15	7	18	-30	9	/	/
O=C(COc1ccccc1)N1CCN(C/C=C/c2ccccc2)CC1	0	-10	14	1	9	12	/	/
Nc1ccccc1Cl	2	1	4	9	-14	12	/	/
Cc1ccccc1C(O)(Cc1ccccc1)C1CN2CCC1CC2 (configuration not stated)	6	1	-5	54*	30	18	61*	69*
C=CC[C@@H](CC/C=C/C=C/CC/C=C\[C@@H]1CSC([C@@H]2C[C@@H]2C)=N1)OC	9	54*	-31	56*	-10	17	49*	114*	CF NFkB conf=48*
COc1ccc(-n2nnnc2C(c2cccc3ccccc23)N2CCC3(CC2)C(=O)NCN3c2ccccc2)cc1 (configuration not stated)	7	7	-25	/	15	15	/	/
NCCc1ccc(OCc2ccccc2)c(OCc2ccccc2)c1	28*	23	-8	92*	107*	18	24	/	ABHD5 PLIN5 conf=14;HNF4 counter=7
N#CC1c2ccccc2-n2nncc2CN1C(=O)c1ccccc1F (configuration not stated)	-5	5	9	/	-13	5	/	/
N=c1sccn1Cc1ccccc1F	11	5	7	/	-7	16	/	/
CN(C)c1ccc(-[n+]2c(-c3ccccc3)cc(-c3ccccc3)cc2-c2ccccc2)cc1	26*	49	-45	89*	72*	35	95*	23	ABHD5 PLIN5 conf=6;HNF4 counter=3
CN1[C@@H]2CC[C@H]1CC(OC1c3ccccc3CCc3ccccc31)C2 (some centres not stated)	32*	16	6	71*	31	5	32	70*	ABHD5 PLIN5 conf=77*;HNF4 counter=35*
C[n+]1c(-c2ccccc2)cc(-c2ccc(Cl)cc2)cc1-c1ccccc1	-3	-23	-1	23	2	17	/	/
COC(=O)C[C@]1(C(=O)OC)CN(C#N)N(c2ccc(Cl)cc2)C12c1ccccc1-c1ccccc12	78*	88*	-96*	99*	103*	85*	7	/	ABHD5 PLIN5 conf=98*;HNF4 counter=97*
COc1ccc(CNCCc2c(C)[nH]c3ccc(OC(F)(F)F)cc23)c(OC)c1	13	16	-11	87*	99*	7	53*	52*	Peg3 prom inh-2=99*
Cn1cccc1C1CCCN1CC(=O)Nc1ccc(C#N)c(Cl)c1 (configuration not stated)	-3	-29	2	8	3	-16	/	/
COC(=O)C1=C(c2ccc(F)cc2OCc2ccccc2)C[C@@H]2CC[C@H]1N2C(=O)NC1CCN(Cc2ccccc2)CC1	10	26	-15	76*	35	2	37	60*
O=C(CSC1c2ccccc2-c2ccccc21)N/N=C/c1ccccc1O	-3	-17	-9	82*	55*	7	76*	28	Peg3 prom inh-2=64*
CCOc1cccc(=NC2CCCCC2)c2c(C)n(C)c(C)c12	8	-39	-4	54*	30	0	26	/
O=C1NCN(c2ccccc2)C12CCN(C(c1ccccc1)c1nnnn1-c1ccc3c(c1)OCCO3)CC2 (configuration not stated)	10	-16	-10	/	25	-12	/	/
SMILES	ABHD5 PLIN5 PPI	CF NFkB block	KKLEB cytotox	Mdm2 MdmX PPI	Peg3 prom inh-1	HIF-2a block	Mdm2 MdmX conf	Full FLuc ctr	others
Cn1ncnc2c(=O)n(C)c(=O)nc1-2	-29	102*	-97*	92*	105*	82*	84*	21
O=[N+]([O-])c1ccc(C[n+]2c(-c3ccccc3)cc(-c3ccccc3)cc2-c2ccccc2)cc1	14	3	1	-8	-15	11	/	/
Cc1ccc(C(O)(C(=O)OC(C)C)C(O)c2ccccc2)cc1 (configuration not stated)	1	/	/	/	/	9	/	/
CN1CCc2cc3c(c4c2C1Cc1ccccc1-4)OCO3 (configuration not stated)	-10	-172	7	59*	71*	39	52*	61*	Peg3 prom inh-2=27
C=C1C(=O)O[C@@H]2C[C@@H](C)[C@H]3C=CC(=O)[C@]3(O)C[C@@H]12	33*	-47	8	58*	28	9	-8	/	ABHD5 PLIN5 conf=47*;HNF4 counter=24*
CCN(CC)C(=O)c1ccc(NC(=O)CCCSc2ccccc2)cc1	3	-10	9	-5	-7	11	/	/
N[C@@H](Cc1ccc(N(CCCl)CCCl)cc1)C(=O)O	-4	16	-15	68*	1	-5	40	36*
Cc1ccc(N2C(=O)NC(=O)/C(=C/C=C/c3ccco3)C2=O)cc1	17	81*	-20	54*	86*	64*	32	/	Peg3 prom inh-2=35

Assay outcomes deposited in PubChem by several laboratories.
